Compound activity deposited in PubChem BioAssay by National Center for Advancing Translational Sciences (NCATS).
Six1-Eya2 blk: qHTS Assay for Inhibitors of the Six1/Eya2 Interaction; Homeobox protein SIX1 (Homo sapiens) + Protein phosphatase EYA2 (Homo sapiens), …; AlphaScreen GST-Six1/His-Eya2 binding, biochemical; stronger effect = lower value; activity change, % (concentration not given with the values); hit rate 0.56% among 360,000; in the data active = activity change below about -65%; inconclusive = mostly about -30% to -63%
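GST-Six1 + His-Eya2 (5X stock: 250/500 nM); Tris pH 8.0, 300 mM NaCl, 0.05% BSA, 0.02% Tween 20; GSH donor/Ni acceptor beads; 1 h 37 °C dark; AlphaScreen readout.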
CtBP-E1A blk: qHTS Assay for Inhibitors of the CtBP/E1A Interaction; CtBP / adenovirus E1A interaction (AlphaScreen); AID 651724, 2012; hit rate 0.49% among 340,000; AlphaScreen GST-E1A/His-CtBP binding, 1536-well; stronger effect = lower value; activity change, % (no concentration beside the values); in the data active = activity change below about -65%; inconclusive = mostly about -30% to -63%
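Homogeneous bead-based format: GST-tagged E1A captured on glutathione donor beads, His-tagged CtBP on nickel acceptor beads; compounds precede bead addition by 2 h at 37 °C.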
DT40 TDP1 no CPT: qHTS for Inhibitors of human tyrosyl-DNA phosphodiesterase 1 (TDP1): qHTS in cells in absence of CPT | hit rate 15% among 420,000 | AID 686978, 2013 | Potency, µM (titrated, usually from 46.2 µM), for inactives: top-dose activity change, negative = growth inhibition, hits mostly inhibitors | DT40 Tdp1-/- hTDP1 cells, no CPT, ATP luminescence, 48 h; also: potency is read from the fitted curve at half-maximal effect; nearly all actives have a fitted effect of over 55% in size
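A cellular qHTS used chicken DT40 cells lacking endogenous Tdp1 but carrying stably transfected human TDP1. Compounds were applied without camptothecin, and cell growth kinetics were judged by ATP-dependent luminescence after ≥48 hr.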
IL1B secr inh: qHTS for Inhibitors of Inflammasome Signaling: IL-1-beta AlphaLISA Primary Screen | THP-1 LPS/ATP IL-1B secretion, AlphaLISA, 16 h; stronger effect = lower value | activity change, % at 57.5 µM | hit rate 4.7% among 360,000; in the data active = activity change below about -50%; inconclusive = mostly about -30% to -49%
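Secreted IL-1B measured by AlphaLISA bead assay after 16 h compound exposure of THP-1 cells; compounds (final up to 57.5 uM) added 1 h before LPS (250 ng/mL) and ATP (1.25 mM) stimulation; lower signal means less secretion.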
TDP1 block: qHTS Assay for Inhibitors of Tyrosyl-DNA Phosphodiesterase (TDP1) | Tyrosyl-DNA phosphodiesterase 1 (Homo sapiens), Q9NUW8 | recombinant TDP1, AlphaScreen DNA substrate cleavage | Potency, µM (highest dose often 130 µM), for the others: top-dose activity change, negative = inhibition, actives largely listed as inhibitors | hit rate 0.28% among 350,000 | AID 485290, 2010; also: potency is read from the fitted curve at half-maximal effect; nearly all actives have a fitted effect of over 40% in size
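Compounds were preincubated with Tdp1 (1 nM final) for 15 min at room temperature before substrate (15 nM final) started a 5 min reaction; beads (10 ug/ml final) were then added for 10 min before AlphaScreen detection.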
DT40 TDP1 CPT: qHTS for Inhibitors of human tyrosyl-DNA phosphodiesterase 1 (TDP1): qHTS in cells in presence of CPT; Potency, µM (top dose mostly 46.2 µM), without a hit: top-dose activity change, negative = growth inhibition, most hits filed as inhibitors; hit rate 12% among 420,000; AID 686979, 2013; chicken DT40 Tdp1-/-;hTDP1 cells + 20 nM CPT, ATP luminescence, 48 h; also: potency is read from the fitted curve at half-maximal effect; nearly all actives have a fitted effect of over 55% in size
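Chicken DT40 Tdp1-/- cells complemented with human TDP1, 400 cells/well, exposed to compounds plus 20 nM camptothecin for at least 48 h at 37 C; viability read as ATP content by CellTiter-Glo luminescence.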
* hit, by the source's call; ? = inconclusive; . = not tested or not shown; [ ] = dose if it differs, or a comment. Most compounds without a hit are left out; they make up all but 18% or so of the library. Unless noted, calls follow the shape of the dose curve; as a rule, active = well fitted curve in the direction sought with a large enough effect; inconclusive = small, poorly fitted or top-dose-only effect, or another doubt; inactive = no such curve, though single readings can be large; an effect the other way counts as inactive or inconclusive. % is scaled to controls: 0 for no effect and ±100 for the full control effect.

SMILES	Six1-Eya2 blk	CtBP-E1A blk	DT40 TDP1 no CPT	IL1B secr inh	TDP1 block	DT40 TDP1 CPT
C=CCn1cccc(C(=O)Nc2cc(OC)c(OC)c(OC)c2)c1=O	2	0	?	-11	-3%	?
CC(=O)Nc1ccc(NS(=O)(=O)c2ccc(C)cc2)cc1[N+](=O)[O-]	-1	1	-5%	.	4%	4%
Cc1ccc(Cn2ccnc2SCC(=O)Nc2ccc3c(c2)OCO3)cc1	.	.	-26%	.	8%	12%
CC1(C(=O)Nc2ccc3[nH]ncc3c2)CCN1C(=O)C1(c2ccccc2)CC1 (stereo not drawn)	-13	-11	-17%	-18	.	8.2µM*
CCN(CC)CCNc1nc(-n2nc(C)cc2C)nc2sc3c(c12)CC(C)(C)OC3	2	3	10µM*	-25	1%	?
O=C(CNC1CCCCCC1)c1cccs1	4	6	-26%	0	0%	-3%
CCN1C(=O)N[C@@H](c2cccc(C(F)(F)F)c2)C(C(=O)OC)=C1C	-2	6	?	6	1%[21 µM]	16µM*
Cn1c(CC(=O)NC(C)(C)CO)c(Sc2ccccc2)c2ccccc21	22	0	16µM*	0	5%	15µM*
Cc1[nH][nH]c(=O)c1C(c1ccc(-c2ccccc2C(=O)O)o1)c1c(C)[nH][nH]c1=O	?	1	2%	0	.	-12%
Cc1c(NC(=O)/C(C#N)=C/c2ccc(-c3ccc(Cl)cc3)o2)c(=O)n(-c2ccccc2)n1C	?	8	15µM*	-62*	3%	10µM*
O=C1Nc2c(c(=O)[nH]c(=O)n2-c2ccccc2)C(C(F)(F)F)(C(F)(F)F)N1	1	3	2%	3	4%	-10%
Oc1ccc(C[C@H]2CNC(=S)N2C[C@H]2CCCN2C[C@H](Cc2ccccc2)N2C[C@H](Cc3ccccc3)N(CC3CCCCC3)C2=S)cc1	-6	-3	13µM*	-1	.	?
O=C(Cc1ccc(NC(=O)C2CCCN(C(=O)C3CC3)C2)cc1)Nc1cccc(C(=O)N2CCCC2)c1 (stereo not drawn)	4	4	-1%	13	.	1%
COc1cc(OC)cc(-c2oc(=O)c3cc(OC)c(OC)cc3c2C#CCCCO)c1	-1	-16	?	13	2%	?
COc1cccc(NC(=O)Nc2ccc(C(C)(C)C)cc2)c1	0	1	23µM*	-66*	5%	?
COC(=O)c1ccc2c(c1)C(C)(C)C(/C=C/c1ccc(O)cc1)=[N+]2C	-7	-16	2.8µM*	-92*	6%	2.5µM*
O=C(Cn1c(-c2cscn2)nc2ccccc21)Nc1ccc2ccccc2c1	-3	-6	?	1	6%	14µM*
CC(Oc1ccc(Cl)cc1Cl)c1nc(-c2ccc(NC(=O)c3ccncc3)cc2)no1 (stereo not drawn)	-4	-3	8.2µM*	0	5%	15µM*
CC1c2ccccc2-c2ccccc2N1C (stereo not drawn)	-7	-2	?	-3	.	-23%
COc1ccc(-n2c(=O)c3c4c(sc3n(CC(=O)N3CCCCC3C)c2=O)CCC4)c(OC)c1 (stereo not drawn)	.	.	?	.	5%	?
O=C(Oc1c(-c2ccccc2)oc2ccccc2c1=O)c1ccccc1	8	10	10µM*	0	-1%	?
COc1ccc(C(=O)Nc2ccc(-c3ccc(C)o3)cc2)cc1S(=O)(=O)N1CCOCC1	-22	-12	21µM*	-19	3%	?
COc1ccc(-c2nc3c(c(SCc4cc(C)ccc4C)n2)Cc2c(CO)cnc(C)c2O3)cc1	.	.	-2%	.	3%	-4%
O=C(c1cc2nc(-c3ccco3)cc(C(F)(F)F)n2n1)N1CCCc2ccccc21	2	10	?	-9	6%	-19%
COc1ccc(CN2C(=O)C(CC(=O)NCCc3ccccn3)CC(C(=O)N(C(C)C)C(C)C)=C2C)cc1 (stereo not drawn)	-2	5	?	12	.	?
CC/C(=C/c1ccccc1)c1cccc2[nH]c3c(OC)cccc3c12	-3	4	?	4	.	21µM*
CC1(C)CC(=O)N(CC(=O)NC2CCCC2)c2ccccc2S1(=O)=O	22	1	-1%	-9	6%	4%
